In PubChem BioAssay (NCATS):
Values joined by “and” are separate entries in the source; they are usually repeats but may differ in a detail not shown here. Identical values can stand only once. Inconclusive results are not listed. Unmarked numbers belong to inactive results. Active and inactive are the calls of the source. Unless noted, calls follow the shape of the dose curve; as a rule, active = well fitted curve in the direction sought with a large enough effect; inconclusive = small, poorly fitted or top-dose-only effect, or another doubt; inactive = no such curve, though single readings can be large; an effect the other way counts as inactive or inconclusive.

Assay: qHTS assay for small molecule agonists of the antioxidant response element (ARE) signaling pathway measured by Nrf2-dependant transcriptional activity - cell viability counter screen (AID 720653; active = well fitted curve in the direction sought with a large enough effect in the repeat runs; an effect the other way counts as inactive or inconclusive)
Conditions: ARE-bla HepG2 viability, CellTiter-Glo ATP luminescence, 16 h; max response: active compounds read low
Summary of the method: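 ARE-bla HepG2 cells treated with compounds for 16 h at 37C; this counter screen measures viability as intracellular ATP by CellTiter-Glo luminescence after 30 min at room temperature.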
% is scaled to controls: 0 for no effect and ±100 for the full control effect.

Row | SMILES | max response
1 | O=c1cc(-c2ccccc2)oc2ccccc12 | -6.91% and -11.5%
2 | COc1cc(CNC(=O)CCCC/C=C/C(C)C)ccc1O | -7.9% and -5.74%
3 | Nc1ccc([N+](=O)[O-])cc1O | -6.11% and -12.4%

Assay: qHTS Assay for Identifying Gametocytocidal Compounds (AID 743244); also: potency is read from the fitted curve at half-maximal effect;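 as to max response: actives lower the fluorescent signal which means gametocytes are killed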
Conditions: P. falciparum 3D7 stage III-V gametocytes, alamarBlue, 72 h; max response: active compounds read low
Summary of the method: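 In this qHTS viability screen, late-stage 3D7 gametocytes are incubated with compound for 72 h, then with alamarBlue for 24 h; reduced resorufin fluorescence marks killing.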

Row | SMILES | max response | Potency
4 | COC(=O)[C@H]1[C@H]2C[C@@H]3c4[nH]c5cc(OC)ccc5c4CCN3C[C@H]2C[C@@H](OC(=O)/C=C/c2cc(OC)c(OC)c(OC)c2)[C@@H]1OC | -0.068% | –
5 | CC1(C)S[C@@H]2[C@H](NC(=O)[C@H](N)c3ccc(O)cc3)C(=O)N2[C@H]1C(=O)O | 4.64% and 10.7% | –
6 | COc1ccc(-c2cc(=S)ss2)cc1 | 9.16% | –
7 | CCOc1ccc2nc(S(N)(=O)=O)sc2c1 | 10.4% | –
8 | COc1cc(NC(C)CCCN)c2ncccc2c1 (stereo not drawn) | – | 2.15 µM (active)
9 | O=c1[nH]c2ccccc2n1CCCN1CCN(C(c2ccccc2)c2ccccc2)CC1 | 14.5% | –
10 | CCCCCC[C@@H](O)C/C=C\CCCCCCCC(=O)O | 10.3% and -5.91% and 3.41% | –
11 | CCCCCCOc1ccccc1C(N)=O | -0.639% | –
12 | Cc1c(C(=O)O)c(O)cc2c1C(=O)c1c(O)c([C@@H]3O[C@H](CO)[C@@H](O)[C@H](O)[C@H]3O)c(O)c(O)c1C2=O | -1.02% | –
13 | C[S+](CC[C@H](N)C(=O)O)C[C@H]1O[C@@H](n2cnc3c(N)ncnc32)[C@H](O)[C@@H]1O (stereo partly drawn) | 6.19% and -10.1% | –
14 | CC(=O)c1ccc(OCC(=O)N2CCCCC2)cc1 | 6.76% | –
15 | O=c1cc(-c2ccccc2)oc2ccccc12 | 7.39% | –
16 | COc1cc(CNC(=O)CCCC/C=C/C(C)C)ccc1O | 10.1% | –
17 | N=C(N)N | -3.24% | –
18 | Nc1ccc([N+](=O)[O-])cc1O | -2.68% | –
19 | C/C(=N\O)c1ccc(OCC(=O)N2CCCCC2)cc1 | 0.0539% | –
20 | CC1(C)S[C@@H]2[C@H](NC(=O)[C@H](NC(=O)N3CCN(S(C)(=O)=O)C3=O)c3ccccc3)C(=O)N2[C@H]1C(=O)O | 9.5% | –
21 | O=C(O)[C@H](CC(=O)N1C[C@H]2CCCC[C@H]2C1)Cc1ccccc1 | -8.96% | –

Row | SMILES | max response | Potency
22 | NC(=O)C(c1ccccc1)(c1ccccc1)[C@@H]1CCN(CCc2ccc3c(c2)CCO3)C1 | -5.51% | –
23 | CN(C)[C@@H]1C(=O)C(C(=O)NCN2CCCC2)=C(O)[C@@]2(O)C(=O)C3=C(O)c4c(O)cccc4[C@@](C)(O)C3C[C@@H]12 (stereo partly drawn) | 6.22% and 1.93% | –
24 | Nc1c(CC(=O)O)cccc1C(=O)c1ccc(Br)cc1 | 4.37% | –
25 | CC(C(=O)O)c1ccc(C(=O)c2ccccc2)s1 (stereo not drawn) | -0.0039% | –
26 | O=C(CCN1CCN(CCO)CC1)N1c2ccccc2Sc2ccc(C(F)(F)F)cc21 | -4.95% | –
27 | CC[C@H]1OC(=O)[C@H](C)C(=O)[C@H](C)[C@@H](O[C@@H]2O[C@H](C)C[C@H](N(C)C)[C@H]2O)[C@](C)(OC)C[C@@H](C)C(=O)[C@H](C)[C@H]2N(CCCCn3cnc(-c4cccnc4)c3)C(=O)O[C@]12C | -5.82% and 15.9% | –
28 | c1ccc(CCNc2nc(-c3ccccc3)cs2)cc1 | -4.46% | –
29 | CC1(C)[C@@H](O[C@H]2O[C@H](C(=O)O)[C@@H](O)[C@H](O)[C@H]2O[C@@H]2O[C@H](C(=O)O)[C@@H](O)[C@H](O)[C@H]2O)CC[C@]2(C)[C@H]3C(=O)C=C4[C@@H]5C[C@@](C)(C(=O)O)CC[C@]5(C)CC[C@@]4(C)[C@]3(C)CC[C@@H]12 | 1.42% and -3.92% | –
30 | CC(=O)O[C@H]1C[C@@]2(C)[C@@H](C[C@@H](O)[C@H]3[C@@]4(C)CC[C@@H](O)[C@@H](C)[C@@H]4CC[C@@]32C)/C1=C(\CCC=C(C)C)C(=O)O | -4.85% | –
31 | COc1cc(/C=C/C(=O)N2CCN(CC(=O)N3CCCC3)CC2)cc(OC)c1OC | -1.2% | –
32 | COC(=O)C1=C(C)NC(C)=C(C(=O)OCC(C)=O)C1c1ccccc1[N+](=O)[O-] (stereo not drawn) | 14.8% | –
33 | CCCC(=O)OC[C@@H](OC(=O)CCC)[C@@H](OC(=O)CCC)[C@H](Cn1c2nc(=O)[nH]c(=O)c-2nc2cc(C)c(C)cc21)OC(=O)CCC | 3.76% | –
34 | CN1[C@@H]2CC[C@H]1CC(OC(c1ccccc1)c1ccccc1)C2 (stereo partly drawn) | -0.265% and -8.62% | –
35 | Cc1c(Nc2ncccc2C(=O)O)cccc1C(F)(F)F | 18.5% | –
36 | C[C@H](O)[C@H](O)[C@H]1CNc2nc(N)[nH]c(=O)c2N1 | -5.73% | –
37 | CN1CCN(c2cc3c(nn2)Oc2ccccc2N3C)CC1 | -7.02% | –
38 | CC(=O)SCC(CC(=O)c1ccc(C)cc1)C(=O)O (stereo not drawn) | 17.7% | –
